The campaign covered roughly 76,000 compounds. About 1,200 (1.6%) were called active. Inconclusive results (about 4%) are left out. Calls follow the shape of the full dose curve. The sample as a whole holds a higher share of actives than the screen did.
Target: Atrial natriuretic peptide receptor 1 (Homo sapiens) (UniProt P16066)
Assay: Natriuretic polypeptide receptor (hNpr1) antagonism - Primary qHTS; also: nearly all actives have a fitted effect of over 60% in size
Conditions: HEK293 hNpr1 GloSensor cGMP, ANP-stimulated luminescence; series mostly up to 46.3 µM
Summary of the method: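 Compound pre-incubated 30 min at room temperature on GloSensor-loaded HEK293 cells stably carrying hNpr1 and the pGS-40F cGMP biosensor. Stimulation uses hNppA at 0.1 nM final; luminescence is taken at baseline and 20 min post-agonist.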
Potency is read from the fitted curve at half-maximal effect.

Sequence of Atrial natriuretic peptide receptor 1 (Homo sapiens) (P16066 whole entry, looked up): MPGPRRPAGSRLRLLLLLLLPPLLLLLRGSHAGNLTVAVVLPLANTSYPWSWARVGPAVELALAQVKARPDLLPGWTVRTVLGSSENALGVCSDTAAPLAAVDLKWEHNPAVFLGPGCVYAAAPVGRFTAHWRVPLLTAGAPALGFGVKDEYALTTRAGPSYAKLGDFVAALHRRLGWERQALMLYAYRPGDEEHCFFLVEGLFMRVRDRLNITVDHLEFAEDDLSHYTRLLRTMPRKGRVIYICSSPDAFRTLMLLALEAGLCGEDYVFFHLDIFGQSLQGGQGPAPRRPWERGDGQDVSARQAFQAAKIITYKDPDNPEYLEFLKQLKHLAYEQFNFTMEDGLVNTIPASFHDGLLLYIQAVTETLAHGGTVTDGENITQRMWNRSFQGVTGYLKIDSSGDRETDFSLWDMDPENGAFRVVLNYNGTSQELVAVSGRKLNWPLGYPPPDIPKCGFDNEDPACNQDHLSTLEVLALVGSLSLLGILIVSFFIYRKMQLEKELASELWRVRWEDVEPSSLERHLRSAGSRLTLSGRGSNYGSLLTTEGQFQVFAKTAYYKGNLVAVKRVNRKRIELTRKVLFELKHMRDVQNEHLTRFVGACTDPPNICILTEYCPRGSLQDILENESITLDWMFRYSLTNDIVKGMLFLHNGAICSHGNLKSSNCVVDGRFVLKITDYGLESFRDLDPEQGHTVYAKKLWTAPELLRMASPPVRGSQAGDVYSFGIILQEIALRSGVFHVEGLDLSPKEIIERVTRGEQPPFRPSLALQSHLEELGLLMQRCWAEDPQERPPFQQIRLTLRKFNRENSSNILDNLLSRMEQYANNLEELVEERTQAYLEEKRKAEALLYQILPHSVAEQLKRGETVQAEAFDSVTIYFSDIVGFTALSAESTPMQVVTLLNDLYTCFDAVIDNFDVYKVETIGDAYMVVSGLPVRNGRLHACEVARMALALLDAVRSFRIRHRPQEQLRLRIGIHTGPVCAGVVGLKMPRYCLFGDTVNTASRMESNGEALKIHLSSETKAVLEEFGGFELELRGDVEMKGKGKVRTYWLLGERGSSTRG

Potency, inactive:
COc1ccc(Cl)cc1-c1ccc2c(c1)C(=O)N1CCN(C(C)=O)C[C@@H]1C(=O)N2
c1ccc(-c2noc(-c3ccccc3OC3CCNC3)n2)cc1 (stereo not drawn)
O=C(c1ccoc1)N1CCN(c2cc(-c3ccc(Cl)cc3)[nH]n2)CC1
Cc1ccc(-c2nnc(C3CN(C(=O)CCc4ccccc4)CC34CCOCC4)o2)cc1 (stereo not drawn)
O=C(Nc1ccc(Oc2ccccc2)cc1)O[C@@H]1CO[C@H]2[C@@H]1OC[C@@H]2NCC1CC1
Cc1ccccc1-n1nc(C)c(CCC(=O)NC(C)C)c1Oc1cccc(F)c1
Cc1ncsc1C(=O)N1CCc2c(n(Cc3ccccc3)n(-c3ccccc3)c2=O)C1
CCCN1CC(Oc2ccc(-c3noc(C4CC4)n3)cc2)C1
O=C(c1ccoc1)N1CC(Oc2ccc(-c3nc(-c4ccccc4)no3)cc2)C1
O=C(Nc1cccnc1)c1ccc2c(c1)OCCN(c1ccccc1)C2
CCN(Cc1ccncc1)C(=O)c1ccc2c(c1)C(O)CCCCCN2C (stereo not drawn)
O=C(NC1CCCCC1)N1CCCCCC1c1nc(-c2cccnc2)no1 (stereo not drawn)
CCCNc1cc(N2CCC(CCC(=O)Nc3ccc(C)cc3)CC2)ncn1
O=C(c1nc2c(o1)CCN(Cc1ccccc1F)CC2)N1CCOCC1
C=C(C)CN(CC)C(=O)c1c(C)oc2c1CN(Cc1cccc(F)c1)CC2
CN(C)c1cccc(-c2cn(C)c(=O)n3cc(COc4ccc(Cl)cc4)nc23)c1
COc1ccc(CN2C(=O)CO[C@H]3CN(Cc4cccnc4)C[C@H]32)cc1
Cc1ccccc1-n1nc(CC(N)=O)nc1-c1ccc(Cn2cnnn2)cc1
COCCN1CC(CO)C2(CCN(Cc3ccc(F)c(Cl)c3)CC2)C1 (stereo not drawn)
COCC1CN(Cc2ccc(OC)c(OC)c2Cl)CC12CCNCC2 (stereo not drawn)
CN(C)c1ccc(C(=O)NCc2nnc3cc(-c4nc(C5CC5)no4)ccn23)cc1
O=C1CCCCCN1C1CCN(Cc2ccc(C(F)(F)F)cc2)CC1
CS(=O)(=O)N1C[C@H]2CCN(C(=O)c3cc(F)ccc3Cl)C[C@H]21
O=C(Cc1ccc(F)cc1)NC1CCN(c2cc(-c3ccc(Cl)cc3)[nH]n2)CC1
COc1ccc(C(=O)Nc2cccc(-c3nnc4n3CCCC4)c2)cc1
COc1ccc2nc3n(c2c1)[C@@H](CNC1CCCCC1)COC3
CCN(CC)C(=O)[C@@H]1CCC[C@@H](NC2CCC2)CN(C)C(=O)C1
CC1(C(=O)NCC2CCCO2)CCCc2cnc(Nc3ccccc3)nc21 (stereo not drawn)
CN(C)Cc1cn2c(=O)n(C)cc(-c3cccc(OCc4ccccc4)c3)c2n1
CCCC(C)C(=O)N1CCCN(C)c2ccccc21 (stereo not drawn)
COCCC(=O)N1CCC2(CC1)CC(C(=O)N1CCOCC1)N(C)C2 (stereo not drawn)
CN(C)c1ccc(C(=O)N2CCN(C(=O)c3nnn4c3COC(c3ccc(Cl)cc3)C4)CC2)cc1 (stereo not drawn)
COc1ccc(CC(=O)N2CCC(Cc3nc(C(C)C)no3)CC2)cc1Cl
CC(C)N1Cc2cc(C(=O)Nc3cccc4c3CCCC4)sc2C1
COCCCNC(=O)c1ccc2c(c1)n(Cc1cccc(OC)c1)c(=O)c1ccnn12
CCC(C)NC(=O)CN1C(=O)NC2(CCC(C(C)(C)C)CC2)C1=O (stereo not drawn)
O=c1[nH]c(C2CCCN(Cc3ccc(-c4ccsc4)cc3)C2)nc2ccc(F)cc12 (stereo not drawn)
COc1ccc(-c2cc(N3CCCN(C(=O)c4ccc(C)cc4)CC3)n[nH]2)cc1
COc1ccc(C(=O)N2CCC3(CC2)OC(=O)N(CC2CC2)C3(C)c2cccnc2)cn1 (stereo not drawn)
COc1cccn(CC(=O)N(C)Cc2csc(C(C)C)n2)c1=O
Cc1ccc(C2Cn3nnc(C(=O)N4CCC(C(=O)Nc5ccc(Cl)cc5)CC4)c3CO2)cc1 (stereo not drawn)
CN1CCCC2(CCN(C(=O)c3cccc(N4CCCC4=O)c3)C2)C1=O (stereo not drawn)
Cc1cc(C)c(CNC(=O)c2nc(-c3cccc(CO)c3)cc3c2ccn3C)c(=O)[nH]1
COCC1CN(C2CCC2)CC12CCN(C(=O)CCc1ccccc1)CC2 (stereo not drawn)
O=C(c1ccc2c(c1)OCO2)N1CCC2(CC1)CN(c1ccncn1)CC2CO (stereo not drawn)
COc1ccc(CC(=O)N2CCC(Cc3nc(-c4cnccn4)no3)CC2)cc1Cl
Cc1cccc(-c2cc(C3CCN(S(=O)(=O)c4ccc(C#N)cc4)CC3)[nH]n2)c1
CN(Cc1ccc(CCN)cc1)Cc1cccc(-n2cccn2)c1
O=c1[nH]c(C2CCN(Cc3ccc(F)cc3)CC2)nn1Cc1ccccc1
Cc1ccccc1CC(=O)N1CCC[C@H]1c1nc(-c2ccccc2Cl)no1
CN1CCN(Cc2ccc(Nc3ncc(-c4cccnc4)c4c3OCC4)cc2)CC1
COc1ccc(C(=O)N2CCCC(Cc3nc(C4CCOCC4)no3)C2)cc1 (stereo not drawn)
O=C(c1ccoc1)N1CCCC(c2nc(CCOCC3CCCC3)no2)C1 (stereo not drawn)
COc1ccc(-c2cc(N3CCN(C(=O)c4ccncc4)CC3)n[nH]2)cc1
CN(C)CCN(C)c1ccc(-c2nc(-c3ccccc3F)no2)cn1
O=C1NCCOCCCN(C(=O)CC2CCCC2)[C@H]2CCC[C@@H]12
O=C(C[C@@H]1CCNC[C@@H]1Cc1cc(CC2CCCCC2)on1)N1CCOCC1
O=C(Cc1ccc(F)cc1)N1CCC2(CC1)NC(=O)N(c1ccccc1)N2
COc1ccc(CNC(=O)CN2C(=O)NC3(CCC(C(C)(C)C)CC3)C2=O)cc1OC (stereo not drawn)
Cc1cn2nc(C(=O)NCC(C)c3ccccc3)cc2c(N2CCCC2)n1 (stereo not drawn)
CC(=O)NC1(C)CCN(Cc2cnc(-c3ccc4c(ccn4C)c3)s2)CC1
CC(C)(C)C(=O)N1CC[C@@H](CC(=O)O)[C@@H](CCN2CCN(c3cccc(C(F)(F)F)c3)CC2)C1
CC(C)c1cc(C2CCCN2CCC(=O)Nc2ccc(C(N)=O)cc2)no1 (stereo not drawn)
COCC(=O)NC[C@H]1O[C@@H](CO)[C@@H](O)[C@H]1N1CCN(c2ccc(F)cc2)CC1
O=C(c1ccc(Br)cc1)N1CCN(c2cc(-c3ccccc3)[nH]n2)CC1
COc1ccc(-c2cc(CC3(NCc4cccc(OC)c4)COC3)no2)cc1
CC(C)CCNC(=O)CCN(CC(C)C)C(=O)c1ccoc1
O=C1N(Cc2ccc(F)cc2)C[C@H]2CN(Cc3ccncc3F)CCN12
CC(C)c1noc(-c2cn(C3CCN(C(=O)COc4ccccc4)C3)nn2)n1 (stereo not drawn)
COCC(=O)NC[C@H]1CCN(Cc2cn(C)c3ccccc23)C[C@H]1N(C)C
OCC1(CN2CCCC2)CCN(Cc2cccc(Cn3cccn3)c2)CC1
Cc1noc(C)c1C(=O)N1CCCC(CCc2ccc(F)cc2F)C1 (stereo not drawn)
CC(=O)N1CCCC(c2nn(-c3ccccc3)c(=O)[nH]2)C1 (stereo not drawn)
O=C(Cc1ccc(F)cc1)N1CCCC(c2nn(-c3ccc(Cl)cc3)c(=O)[nH]2)C1 (stereo not drawn)
COc1ccc(CNC(=O)c2cc3c(s2)CN(C2CC2)C3)cc1OC
CC(C)c1noc(-c2cn(C3CCN(C(=O)c4cccc(C#N)c4)CC3)nn2)n1
CC(C)(O)CCc1ccc(C(=O)NCc2nc(-c3ncccn3)no2)cc1
COc1ccc(C)cc1NC(=O)Cn1nc2n(c1=O)CCCC2

Potency, active:
COc1ccc(-n2nc(C)c([C@@H]3C=C[C@@H](NC(=O)Nc4ccccc4)C3)c2C)cc1 14.1 µM
O=C(Cc1c[nH]c2ncc(-c3ccccc3F)cc12)N1CCOCC1 25.1 µM
COc1ccccc1Nc1cnc2ccc(N(C)Cc3cccnc3)nn12 25.1 µM
CN(Cc1csc(-c2ccccc2)n1)c1cc(C2CC(O)C2)nc(N)n1 (stereo not drawn) 2.51 µM
COc1ccc(OCC2(C)COc3ccc(C(=O)Nc4cccnc4)cc3N2)cc1 (stereo not drawn) 25.1 µM
Cc1c[nH]c(CN2CCCC(CCc3ccc(F)cc3F)C2)c(C)c1=O (stereo not drawn) 2.51 µM
Cc1cc(CNC(=O)c2ccc(-c3ccccc3Cl)o2)n(C)n1 11.2 µM
O=C(c1ccccn1)N1CC(Oc2ccc(-c3noc(C4CC4)n3)cc2)C1 14.1 µM
c1ccc(CO[C@@H]2CO[C@H]3[C@@H]2OC[C@@H]3n2nnnc2SCc2ccco2)cc1 22.4 µM
O=c1[nH]c(C2CCCN(Cc3ccccn3)C2)nn1-c1ccc(Cl)cc1 (stereo not drawn) 5.01 µM
O=C(c1cc(F)ccc1Cl)N1CCN(c2cc(-c3ccc(F)cc3)[nH]n2)CC1 17.8 µM
COc1ccc(C)cc1NC(=O)Nc1cccc(-c2ccc(N3CCCCC3)nn2)c1 10 µM
CC(=O)N1CCC(NC[C@H]2O[C@H](Cc3cc(-c4cccc(O)c4)on3)CC[C@@H]2O)CC1 25.1 µM
O=C1c2cnc(-c3ccc(Cl)cc3)nc2OCCN1Cc1ccccc1 31.6 µM
COc1ccc(CN2C(=O)CO[C@H]3CN(Cc4ccc5c(c4)OCO5)C[C@H]32)cc1 31.6 µM
Cc1cc(-c2cn(C)c(=O)n3cc(COc4ccccc4)nc23)ccn1 25.1 µM
O=C(c1ccccc1)N1CCNc2cnc(Nc3cccc(C(F)(F)F)c3)nc2C1 20 µM
O=C(NCC1CC1)c1nc2c(o1)CCN(Cc1cccc(F)c1F)CC2 22.4 µM
Cc1noc(C)c1-c1cc(-c2ccccc2Oc2ccccc2)cn2cncc12 28.2 µM
CC(C)c1cc(C(=O)N2CCC(n3cc(-c4ccccn4)nn3)CC2)n(C)n1 10 µM
